From publication PMC5540273 (PLoS ONE, 2017)

Legend:
Conditions in all cases: concentration: 1 μM, replicates: in singlicate; n = 1
MAP3K3 = tested on: MAP3K3
MAP3K4 = tested on: MAP3K4
MAP4K2 = tested on: MAP4K2
MAP4K3 = tested on: MAP4K3
MAP4K4 = tested on: MAP4K4
MAP4K5 = tested on: MAP4K5
MAPKAPK2 = tested on: MAPKAPK2
MAPKAPK5 = tested on: MAPKAPK5
MARK1 = tested on: MARK1
MARK2 = tested on: MARK2
MARK3 = tested on: MARK3
MARK4 = tested on: MARK4
MAST1 = tested on: MAST1
MEK1 = tested on: T1, MEK1
T1 construct: gene MAP2K1

MEK2 = tested on: T2, MEK2
T2 construct: gene MAP2K2

MEK3 = tested on: T3, MEK3
T3 construct: gene MAP2K3

MEK4 = tested on: T4, MEK4
T4 construct: gene MAP2K4

MEK5 = tested on: T5, MEK5
T5 construct: gene MAP2K5

MEK6 = tested on: T6, MEK6
T6 construct: gene MAP2K6

MELK = tested on: MELK
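Note: KINOMEscan kinase panel screen.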

With `O=C(Nc1ccccc1F)NC1CCN(c2ccnc(Nc3ccc(F)cc3)n2)C1` (stereo not shown) [GSK1379722] the “%Inh” value (MAP3K3) was 0%, the “%Inh” value (MAP3K4) was 14% and the “%Inh” value (MAP4K2) was 0%. The “%Inh” value (MAP4K3) was 0%, the “%Inh” value (MAP4K4) was 0% and the “%Inh” value (MAP4K5) was 0%. The “%Inh” value (MAPKAPK2) was 18%, the “%Inh” value (MAPKAPK5) was 0% and the “%Inh” value (MARK1) was 0%. The “%Inh” value (MARK2) was 0%, the “%Inh” value (MARK3) was 0% and the “%Inh” value (MARK4) was 0%. For the same compound, the “%Inh” value (MAST1) was 14%, the “%Inh” value (MEK1) was 0% and the “%Inh” value (MEK2) was 0%. The “%Inh” value (MEK3) was 0%, the “%Inh” value (MEK4) was 25% and the “%Inh” value (MEK5) was 12%. For the same compound, the “%Inh” value (MEK6) was 0% and the “%Inh” value (MELK) was 0%.
`CC(C)N1CCC(n2cnc(-c3ccc(F)cc3)c2-c2ccnc(N)n2)CC1` [SB-223132] was tested, and the “%Inh” value (MAP3K3) was 0%, the “%Inh” value (MAP3K4) was 26% and the “%Inh” value (MAP4K2) was 0%. The “%Inh” value (MAP4K3) was 0%, the “%Inh” value (MAP4K4) was 0% and the “%Inh” value (MAP4K5) was 0%. The “%Inh” value (MAPKAPK2) was 1%, the “%Inh” value (MAPKAPK5) was 0% and the “%Inh” value (MARK1) was 0%. For the same compound, the “%Inh” value (MARK2) was 0%, the “%Inh” value (MARK3) was 14% and the “%Inh” value (MARK4) was 15%. The “%Inh” value (MAST1) was 0%, the “%Inh” value (MEK1) was 0% and the “%Inh” value (MEK2) was 22%. The “%Inh” value (MEK3) was 0%, the “%Inh” value (MEK4) was 0% and the “%Inh” value (MEK5) was 31%. The “%Inh” value (MEK6) was 3% and the “%Inh” value (MELK) was 8%.
In the case of `O=C(CCO)NCCn1ccc2ncnc(Nc3ccc(Oc4cccc(C(F)(F)F)c4)c(Cl)c3)c21`, the “%Inh” value (MAP3K3) is reported as 0%, the “%Inh” value (MAP3K4) is reported as 0% and the “%Inh” value (MAP4K2) is reported as 0%. The “%Inh” value (MAP4K3) was 3%, the “%Inh” value (MAP4K4) was 3% and the “%Inh” value (MAP4K5) was 0%. The “%Inh” value (MAPKAPK2) was 0%, the “%Inh” value (MAPKAPK5) was 0% and the “%Inh” value (MARK1) was 0%. The “%Inh” value (MARK2) was 4%, the “%Inh” value (MARK3) was 0% and the “%Inh” value (MARK4) was 0%. The “%Inh” value (MAST1) was 0%, the “%Inh” value (MEK1) was 0% and the “%Inh” value (MEK2) was 34%. For the same compound, the “%Inh” value (MEK3) was 0%, the “%Inh” value (MEK4) was 0% and the “%Inh” value (MEK5) was 99.4%. For the same compound, the “%Inh” value (MEK6) was 0% and the “%Inh” value (MELK) was 0%.
With `Nc1nc(-c2cccnc2)c(-c2ccnc3ccccc23)s1` [GW684083] the “%Inh” value (MAP3K3) was 0%, the “%Inh” value (MAP3K4) was 0% and the “%Inh” value (MAP4K2) was 0%. The “%Inh” value (MAP4K3) was 0%, the “%Inh” value (MAP4K4) was 16% and the “%Inh” value (MAP4K5) was 0%. The “%Inh” value (MAPKAPK2) was 14%, the “%Inh” value (MAPKAPK5) was 0% and the “%Inh” value (MARK1) was 0%. The “%Inh” value (MARK2) was 0%, the “%Inh” value (MARK3) was 0% and the “%Inh” value (MARK4) was 0%. The “%Inh” value (MAST1) was 22%, the “%Inh” value (MEK1) was 0% and the “%Inh” value (MEK2) was 0%. The “%Inh” value (MEK3) was 0%, the “%Inh” value (MEK4) was 1% and the “%Inh” value (MEK5) was 70%. The “%Inh” value (MEK6) was 0% and the “%Inh” value (MELK) was 6%.
In the case of `Cl.Cl.c1ccc(-c2cc3ccncc3cc2OC2CCNCC2)cc1` [GSK1122999], the “%Inh” value (MAP3K3) is reported as 0%, the “%Inh” value (MAP3K4) is reported as 18% and the “%Inh” value (MAP4K2) is reported as 0%. For the same compound, the “%Inh” value (MAP4K3) was 0%, the “%Inh” value (MAP4K4) was 10% and the “%Inh” value (MAP4K5) was 0%. The “%Inh” value (MAPKAPK2) was 25%, the “%Inh” value (MAPKAPK5) was 0% and the “%Inh” value (MARK1) was 0%. The “%Inh” value (MARK2) was 0%, the “%Inh” value (MARK3) was 0% and the “%Inh” value (MARK4) was 5%. The “%Inh” value (MAST1) was 0%, the “%Inh” value (MEK1) was 0% and the “%Inh” value (MEK2) was 5%. For the same compound, the “%Inh” value (MEK3) was 0%, the “%Inh” value (MEK4) was 23% and the “%Inh” value (MEK5) was 16%. The “%Inh” value (MEK6) was 0% and the “%Inh” value (MELK) was 17%.
For `Cn1cc(-c2ccc3c(c2)CCN3C(=O)Cc2cccc(C(F)(F)F)c2)c2c(N)ncnc21` [GSK2606414], the “%Inh” value (MAP3K3) was 0%, the “%Inh” value (MAP3K4) was 12% and the “%Inh” value (MAP4K2) was 0%. The “%Inh” value (MAP4K3) was 0%, the “%Inh” value (MAP4K4) was 10% and the “%Inh” value (MAP4K5) was 10%. The “%Inh” value (MAPKAPK2) was 100%, the “%Inh” value (MAPKAPK5) was 0% and the “%Inh” value (MARK1) was 6%. For the same compound, the “%Inh” value (MARK2) was 0%, the “%Inh” value (MARK3) was 0% and the “%Inh” value (MARK4) was 7%. For the same compound, the “%Inh” value (MAST1) was 0%, the “%Inh” value (MEK1) was 0% and the “%Inh” value (MEK2) was 0%. The “%Inh” value (MEK3) was 0%, the “%Inh” value (MEK4) was 22% and the “%Inh” value (MEK5) was 6%. The “%Inh” value (MEK6) was 0% and the “%Inh” value (MELK) was 8%.
With `Cl.c1ccc(Cn2ccc3cc(Nc4ncnc5ccccc45)ccc32)cc1` [GW275568] the “%Inh” value (MAP3K3) was 0%, the “%Inh” value (MAP3K4) was 5% and the “%Inh” value (MAP4K2) was 0%. The “%Inh” value (MAP4K3) was 1%, the “%Inh” value (MAP4K4) was 4% and the “%Inh” value (MAP4K5) was 3%. For the same compound, the “%Inh” value (MAPKAPK2) was 7%, the “%Inh” value (MAPKAPK5) was 0% and the “%Inh” value (MARK1) was 17%. The “%Inh” value (MARK2) was 28%, the “%Inh” value (MARK3) was 1% and the “%Inh” value (MARK4) was 30%. The “%Inh” value (MAST1) was 0%, the “%Inh” value (MEK1) was 14% and the “%Inh” value (MEK2) was 6%. For the same compound, the “%Inh” value (MEK3) was 11%, the “%Inh” value (MEK4) was 19% and the “%Inh” value (MEK5) was 84%. The “%Inh” value (MEK6) was 5% and the “%Inh” value (MELK) was 9%.
`Nc1nccc2scc(-c3ccc4c(c3)CCN4C(=O)Cc3cc(F)ccc3F)c12` [GSK2587663] was tested, and the “%Inh” value (MAP3K3) was 0%, the “%Inh” value (MAP3K4) was 10% and the “%Inh” value (MAP4K2) was 0%. For the same compound, the “%Inh” value (MAP4K3) was 3%, the “%Inh” value (MAP4K4) was 0% and the “%Inh” value (MAP4K5) was 9%. For the same compound, the “%Inh” value (MAPKAPK2) was 20%, the “%Inh” value (MAPKAPK5) was 0% and the “%Inh” value (MARK1) was 0%. The “%Inh” value (MARK2) was 0%, the “%Inh” value (MARK3) was 4% and the “%Inh” value (MARK4) was 0%. The “%Inh” value (MAST1) was 9%, the “%Inh” value (MEK1) was 0% and the “%Inh” value (MEK2) was 0%. For the same compound, the “%Inh” value (MEK3) was 0%, the “%Inh” value (MEK4) was 5% and the “%Inh” value (MEK5) was 67%. The “%Inh” value (MEK6) was 0% and the “%Inh” value (MELK) was 0%.
In the case of `CSc1ccc(NC2=C(c3ccccc3Cl)C(=O)NC2=O)cc1` [SB-342411], the “%Inh” value (MAP3K3) is reported as 0%, the “%Inh” value (MAP3K4) is reported as 30% and the “%Inh” value (MAP4K2) is reported as 0%. For the same compound, the “%Inh” value (MAP4K3) was 10%, the “%Inh” value (MAP4K4) was 2% and the “%Inh” value (MAP4K5) was 6%. The “%Inh” value (MAPKAPK2) was 3%, the “%Inh” value (MAPKAPK5) was 1% and the “%Inh” value (MARK1) was 3%. For the same compound, the “%Inh” value (MARK2) was 0%, the “%Inh” value (MARK3) was 0% and the “%Inh” value (MARK4) was 13%. For the same compound, the “%Inh” value (MAST1) was 0%, the “%Inh” value (MEK1) was 14% and the “%Inh” value (MEK2) was 3%. For the same compound, the “%Inh” value (MEK3) was 0%, the “%Inh” value (MEK4) was 0% and the “%Inh” value (MEK5) was 5%. For the same compound, the “%Inh” value (MEK6) was 76% and the “%Inh” value (MELK) was 4%.
For `NC(=O)c1sc(-n2cnc3ccccc32)cc1OCc1ccccc1F` [GSK1024306], the “%Inh” value (MAP3K3) was 0%, the “%Inh” value (MAP3K4) was 23% and the “%Inh” value (MAP4K2) was 0%. The “%Inh” value (MAP4K3) was 0%, the “%Inh” value (MAP4K4) was 8% and the “%Inh” value (MAP4K5) was 21%. For the same compound, the “%Inh” value (MAPKAPK2) was 0%, the “%Inh” value (MAPKAPK5) was 0% and the “%Inh” value (MARK1) was 0%. For the same compound, the “%Inh” value (MARK2) was 0%, the “%Inh” value (MARK3) was 0% and the “%Inh” value (MARK4) was 1%. For the same compound, the “%Inh” value (MAST1) was 11%, the “%Inh” value (MEK1) was 0% and the “%Inh” value (MEK2) was 0%. The “%Inh” value (MEK3) was 0%, the “%Inh” value (MEK4) was 20% and the “%Inh” value (MEK5) was 69%. For the same compound, the “%Inh” value (MEK6) was 0% and the “%Inh” value (MELK) was 23%.
For `c1ccc(-c2ccc3c(-c4ccnc(Nc5ccc6c(c5)OCCO6)n4)cnn3n2)cc1` [GW818941], the “%Inh” value (MAP3K3) was 0%, the “%Inh” value (MAP3K4) was 14% and the “%Inh” value (MAP4K2) was 6%. The “%Inh” value (MAP4K3) was 4%, the “%Inh” value (MAP4K4) was 23% and the “%Inh” value (MAP4K5) was 20%. For the same compound, the “%Inh” value (MAPKAPK2) was 5%, the “%Inh” value (MAPKAPK5) was 13% and the “%Inh” value (MARK1) was 0%. The “%Inh” value (MARK2) was 0%, the “%Inh” value (MARK3) was 0% and the “%Inh” value (MARK4) was 9%. For the same compound, the “%Inh” value (MAST1) was 8%, the “%Inh” value (MEK1) was 17% and the “%Inh” value (MEK2) was 3%. The “%Inh” value (MEK3) was 0%, the “%Inh” value (MEK4) was 9% and the “%Inh” value (MEK5) was 5%. The “%Inh” value (MEK6) was 0% and the “%Inh” value (MELK) was 0%.
